From PubChem BioAssay (NCI)
Compounds without any hit were thinned out: in the full panel of roughly 79,000, 15% have a hit. A number with no mark means an inactive call. Calls of active or inactive are those of the source. Cut-off read from the data, not from the text of the source: active = growth inhibition above about 70%; inactive = the rest.

Test: NCI Yeast Anticancer Drug Screen. Data for the sgs1 strain (AID 173);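 note: 0% = growth of vehicle-only control cultures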
Details: S. cerevisiae sgs1 mutant, at 11.0 µM, stronger effect = higher value
Outline: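 Yeast mutant strains carrying defined defects in DNA damage repair or cell cycle control were exposed to test compounds. Growth inhibition was scored against vehicle-treated controls.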

SMILES | growth inhibition
O=[N+]([O-])CC(SCc1ccccc1)c1ccc2c(c1)OCO2 (configuration not stated) | 97% (active)
COc1cc2c(cc1[N+](=O)[O-])C(=O)C(Br)(Br)CCC2 | 83% (active)
OCC1OC(OCC(O)C(O)C(O)C(/C=N/Nc2ccccc2)=N/Nc2ccccc2)C(O)C(O)C1O (configuration not stated) | 16%
COc1ccc(N=C2C(=O)Nc3ccc(Br)cc32)cc1 | -5%
Cn1c(=O)c2ccccc2c2ccccc21 | -2%
CC[n+]1ccc2c(C)c3[nH]c4ccc(O)cc4c3c(C)c2c1 | 43%
CC(=O)ON1C(=O)c2cccc3cccc(c23)C1=O | 97% (active)
COc1ccc2ccc3ccccc3c2c1C=O | 4%
OC1CCCc2c1cc1ccc3cccc4ccc2c1c34 (configuration not stated) | 99% (active)

Same assay, conditions: S. cerevisiae sgs1 mutant, at 33.0 µM, stronger effect = higher value

SMILES | growth inhibition
CCN(CC)CC[n+]1ccc2c(C)c3[nH]c4ccc(O)cc4c3c(C)c2c1 | 9%
O=[n+]1c2ccc(Cl)cc2n([O-])c2ccc(Cl)cc21 | 21%
CCOP(=O)(OCC)C(Cc1ccccc1)N=C(c1ccccc1)c1ccccc1 (configuration not stated) | 93% (active)
CC[C@@]1(O)C(=O)OCc2c1cc1n(c2=O)Cc2cc3c(N)cccc3nc2-1 | 5%
COC1C=COC2(C)Oc3c(C)c(O)c4c(c3C2=O)/C(=N/C2CCC(O)OC2C)C=C(NC(=O)/C(C)=C\C(=O)C2CC2C(O)C(C)C(O)C(C)C(OC(C)=O)C1C)C4=O (configuration not stated) | 37%
COc1cc2c(c(OC)c1OC)-c1c(cc3c(c1OC)OCO3)CC(C)C(C)(O)C2OC(=O)c1ccccc1 (configuration not stated) | -6%
O=c1ssc2ncccc12 | 96% (active)
O=C1C2C(C(=O)N1c1ccc(OCc3ccccc3)cc1)C1c3ccccc3C2C2CCCCN21 (configuration not stated) | 19%
COc1ccc(-c2cn(-c3ccc(I)cc3)c3ncnc(N)c23)cc1 | 26%
CCOC(=O)C(NC(=O)c1ccccc1)(N1CCN(c2cc3c(cc2F)c(=O)c(C(=O)O)cn3C2CC2)CC1)C(F)(F)F (configuration not stated) | 3%
C/C(=N\O)C1CC2C=C(C#N)C1N(Cc1ccccc1)C2 (configuration not stated) | 9%
CC/C(=C(\c1ccccc1)c1ccc(OCCN(C)C)cc1)c1ccccc1 | 97% (active)
COc1ccccc1N=NC(C(=O)c1ccccc1)C(=O)c1ccccc1 | 96% (active)
CC(O)C(O)C(O)C(/C=N\Nc1ccccc1)=N/Nc1ccccc1 (configuration not stated) | 68%
COc1ccc(/C=C2\SC(=S)N(/C=C/c3nc4ccccc4[nH]c3=O)C2=O)cc1OC | 85% (active)
N#CN=Nc1cc(Cl)c(N=NC#N)cc1Cl | 13%
Cc1ccc(S(=O)(=O)Oc2cc(Cl)c(Cl)cc2Cl)cc1 | 0%
c1ccc2c(c1)Oc1cccc3cccc-2c13 | 39%
O=C(c1ccc(Cl)cc1Cl)C(Cl)Cl | 80% (active)
CC(C)C1=CCC2C(=C1)CCC1C(C)(C(=O)O)CCCC21C (configuration not stated) (tested in a mixture with another compound) | 43%

SMILES | growth inhibition
COc1cc(/C=C2\CCc3ccccc3C2=O)cc(OC)c1OC | 61%
CC(=O)[O][Bi]([c]1ccccc1)[c]1ccccc1 | 88% (active)
S=C(N/N=C/c1ccccn1)Nc1ccc(Cl)cc1 | 22%
COc1cc(CC2CC(c3ccc4c(c3)OCO4)OC2=O)cc(OC)c1OC (configuration not stated) | 0%
CNC1C(OC2C(OC3C(O)C(O)C(N=C(N)N)C(O)C3N=C(N)N)OC(C)C2(O)CO)OC(CO)C(O)C1O (configuration not stated) | 35%
NNC(=O)CCc1ccc2ccc3ccccc3c2c1 | 22%
Oc1ccc2ccccc2c1C(c1ccc(Cl)cc1)c1c(O)ccc2ccccc12 | 38%
CCCCN(CCCC)CCSc1ccc(Cl)cc1 | 42%
CCC(C)COC(=O)c1ccc(N=Cc2ccc(C=Nc3ccc(C(=O)OCC(C)CC)cc3)cc2)cc1 (configuration not stated) | 7%
CC1(C)C(=O)OC(n2cc(F)c(=O)[nH]c2=O)C1=O (configuration not stated) | 45%
O=[N+]([O-])CC(SCc1ccccc1)c1ccc2c(c1)OCO2 (configuration not stated) | 100% (active)
COc1cc2c(cc1[N+](=O)[O-])C(=O)C(Br)(Br)CCC2 | 99% (active)
OCC1OC(OCC(O)C(O)C(O)C(/C=N/Nc2ccccc2)=N/Nc2ccccc2)C(O)C(O)C1O (configuration not stated) | 19%
COc1ccc(N=C2C(=O)Nc3ccc(Br)cc32)cc1 | -16%
Cn1c(=O)c2ccccc2c2ccccc21 | 43%
CC[n+]1ccc2c(C)c3[nH]c4ccc(O)cc4c3c(C)c2c1 | 0%
CC(=O)ON1C(=O)c2cccc3cccc(c23)C1=O | 98% (active)
COc1ccc2ccc3ccccc3c2c1C=O | 10%
OC1CCCc2c1cc1ccc3cccc4ccc2c1c34 (configuration not stated) | 97% (active)

Same assay, conditions: S. cerevisiae sgs1 mutant, at 100.0 µM, stronger effect = higher value

SMILES | growth inhibition
CCN(CC)CC[n+]1ccc2c(C)c3[nH]c4ccc(O)cc4c3c(C)c2c1 | 31%
O=[n+]1c2ccc(Cl)cc2n([O-])c2ccc(Cl)cc21 | 23%
CCOP(=O)(OCC)C(Cc1ccccc1)N=C(c1ccccc1)c1ccccc1 (configuration not stated) | 97% (active)
CC[C@@]1(O)C(=O)OCc2c1cc1n(c2=O)Cc2cc3c(N)cccc3nc2-1 | 8%
COC1C=COC2(C)Oc3c(C)c(O)c4c(c3C2=O)/C(=N/C2CCC(O)OC2C)C=C(NC(=O)/C(C)=C\C(=O)C2CC2C(O)C(C)C(O)C(C)C(OC(C)=O)C1C)C4=O (configuration not stated) | 89% (active)
COc1cc2c(c(OC)c1OC)-c1c(cc3c(c1OC)OCO3)CC(C)C(C)(O)C2OC(=O)c1ccccc1 (configuration not stated) | 69%
O=c1ssc2ncccc12 | 99% (active)
O=C1C2C(C(=O)N1c1ccc(OCc3ccccc3)cc1)C1c3ccccc3C2C2CCCCN21 (configuration not stated) | 94% (active)
COc1ccc(-c2cn(-c3ccc(I)cc3)c3ncnc(N)c23)cc1 | 29%
CCOC(=O)C(NC(=O)c1ccccc1)(N1CCN(c2cc3c(cc2F)c(=O)c(C(=O)O)cn3C2CC2)CC1)C(F)(F)F (configuration not stated) | 2%
C/C(=N\O)C1CC2C=C(C#N)C1N(Cc1ccccc1)C2 (configuration not stated) | 17%
CC/C(=C(\c1ccccc1)c1ccc(OCCN(C)C)cc1)c1ccccc1 | 97% (active)
COc1ccccc1N=NC(C(=O)c1ccccc1)C(=O)c1ccccc1 | 96% (active)
CC(O)C(O)C(O)C(/C=N\Nc1ccccc1)=N/Nc1ccccc1 (configuration not stated) | 98% (active)
COc1ccc(/C=C2\SC(=S)N(/C=C/c3nc4ccccc4[nH]c3=O)C2=O)cc1OC | 94% (active)
N#CN=Nc1cc(Cl)c(N=NC#N)cc1Cl | 94% (active)
Cc1ccc(S(=O)(=O)Oc2cc(Cl)c(Cl)cc2Cl)cc1 | 12%
c1ccc2c(c1)Oc1cccc3cccc-2c13 | 60%
O=C(c1ccc(Cl)cc1Cl)C(Cl)Cl | 98% (active)
CC(C)C1=CCC2C(=C1)CCC1C(C)(C(=O)O)CCCC21C (configuration not stated) (tested in a mixture with another compound) | 96% (active)

SMILES | growth inhibition
COc1cc(/C=C2\CCc3ccccc3C2=O)cc(OC)c1OC | 86% (active)
CC(=O)[O][Bi]([c]1ccccc1)[c]1ccccc1 | 95% (active)
S=C(N/N=C/c1ccccn1)Nc1ccc(Cl)cc1 | 66%
COc1cc(CC2CC(c3ccc4c(c3)OCO4)OC2=O)cc(OC)c1OC (configuration not stated) | 9%
CNC1C(OC2C(OC3C(O)C(O)C(N=C(N)N)C(O)C3N=C(N)N)OC(C)C2(O)CO)OC(CO)C(O)C1O (configuration not stated) | 46%
NNC(=O)CCc1ccc2ccc3ccccc3c2c1 | 52%
Oc1ccc2ccccc2c1C(c1ccc(Cl)cc1)c1c(O)ccc2ccccc12 | 88% (active)
CCCCN(CCCC)CCSc1ccc(Cl)cc1 | 95% (active)
CCC(C)COC(=O)c1ccc(N=Cc2ccc(C=Nc3ccc(C(=O)OCC(C)CC)cc3)cc2)cc1 (configuration not stated) | 11%
CC1(C)C(=O)OC(n2cc(F)c(=O)[nH]c2=O)C1=O (configuration not stated) | 67%
O=[N+]([O-])CC(SCc1ccccc1)c1ccc2c(c1)OCO2 (configuration not stated) | 99% (active)
COc1cc2c(cc1[N+](=O)[O-])C(=O)C(Br)(Br)CCC2 | 97% (active)
OCC1OC(OCC(O)C(O)C(O)C(/C=N/Nc2ccccc2)=N/Nc2ccccc2)C(O)C(O)C1O (configuration not stated) | 35%
COc1ccc(N=C2C(=O)Nc3ccc(Br)cc32)cc1 | -11%
Cn1c(=O)c2ccccc2c2ccccc21 | 66%
CC[n+]1ccc2c(C)c3[nH]c4ccc(O)cc4c3c(C)c2c1 | 46%
CC(=O)ON1C(=O)c2cccc3cccc(c23)C1=O | 98% (active)
COc1ccc2ccc3ccccc3c2c1C=O | 50%
OC1CCCc2c1cc1ccc3cccc4ccc2c1c34 (configuration not stated) | 90% (active)
